The source of these data is publication PMC7862700, “An all-to-all approach to the identification of sequence-specific readers for epigenetic DNA modifications on cytosine”.

Holding throughout (assay): DAPPL (digital affinity profiling via proximity ligation, sequencing); 10 mM Tris-HCl pH 7.5, 50 mM NaCl, 1 mM DTT, 4% glycerol, room temperature, 30 min; GST-TFs on glutathione beads, 16-mer random dsDNA library, 0.1% formaldehyde crosslink after washing; high values mean tight binding
The target in test [1] is T1, FEV (Homo sapiens, UniProt Q99581 1-238).
T1 sequence: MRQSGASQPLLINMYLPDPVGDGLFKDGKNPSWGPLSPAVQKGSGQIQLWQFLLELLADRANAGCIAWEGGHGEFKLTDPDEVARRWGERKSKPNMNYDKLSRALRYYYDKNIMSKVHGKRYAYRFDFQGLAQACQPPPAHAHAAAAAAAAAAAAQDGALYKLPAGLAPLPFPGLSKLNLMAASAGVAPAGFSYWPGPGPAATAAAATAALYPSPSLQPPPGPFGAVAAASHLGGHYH
Conditions: protein: recombinant; tags: N-terminal GST; dsDNA, one strand shown. The gist of the method:
(§1)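 Binding signal is each hexamer's read frequency for a factor divided by its frequency in the tag-only sample. The factors were GST-fused human transcription factors from yeast, captured on glutathione beads, DNA-barcoded and pooled with that sample. Pools were incubated with 200 nmole of a random double-stranded 16-mer DNA library in Tris/NaCl/DTT/glycerol buffer at room temperature for 30 min, then washed, crosslinked with 0.1% formaldehyde, proximity-ligated with BsaI/T4 ligase (1 h, 37 °C), PCR-amplified and sequenced on an Illumina NextSeq500.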

In test [2] the target is ETV5 (Homo sapiens, UniProt P41161 1-510). Conditions: protein: recombinant; tags: N-terminal GST; dsDNA, one strand shown. The gist of the method:
as §1

The target of test [3] is HSF1 (Homo sapiens, UniProt Q00613 1-529). Conditions: protein: recombinant; tags: N-terminal GST; chain copies: 3; dsDNA, one strand shown. The gist of the method: as §1
Sequence of HSF1 (Q00613 whole entry): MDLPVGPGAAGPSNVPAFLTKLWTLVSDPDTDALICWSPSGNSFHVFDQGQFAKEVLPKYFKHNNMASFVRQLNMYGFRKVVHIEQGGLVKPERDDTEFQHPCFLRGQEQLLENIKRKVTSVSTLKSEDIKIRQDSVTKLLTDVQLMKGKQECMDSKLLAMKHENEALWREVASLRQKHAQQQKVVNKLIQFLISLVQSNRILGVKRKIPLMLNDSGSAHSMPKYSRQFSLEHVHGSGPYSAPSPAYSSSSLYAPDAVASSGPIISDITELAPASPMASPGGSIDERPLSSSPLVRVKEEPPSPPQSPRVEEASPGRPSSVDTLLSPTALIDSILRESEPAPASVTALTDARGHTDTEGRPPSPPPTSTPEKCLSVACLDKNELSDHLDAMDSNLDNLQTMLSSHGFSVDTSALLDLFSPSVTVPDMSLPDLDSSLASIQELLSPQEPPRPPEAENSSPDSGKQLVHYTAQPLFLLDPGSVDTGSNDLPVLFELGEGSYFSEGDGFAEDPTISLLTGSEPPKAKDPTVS
For test [4], the target named is T2, SPIC (Homo sapiens, UniProt Q8N5J4 1-248).
T2 sequence: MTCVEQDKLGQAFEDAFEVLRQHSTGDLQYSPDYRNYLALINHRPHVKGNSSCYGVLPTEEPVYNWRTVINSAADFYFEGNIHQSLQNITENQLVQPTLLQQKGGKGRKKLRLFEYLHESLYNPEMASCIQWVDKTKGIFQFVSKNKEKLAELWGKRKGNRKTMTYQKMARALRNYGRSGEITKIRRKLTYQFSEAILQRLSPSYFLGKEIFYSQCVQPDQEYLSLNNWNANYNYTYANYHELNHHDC
Conditions: protein: recombinant; tags: N-terminal GST; dsDNA, one strand shown. The gist of the method: as §1

The target of test [5] is ELF4 (Homo sapiens, UniProt Q99607 1-663). Conditions: protein: recombinant; tags: N-terminal GST; dsDNA, one strand shown. The gist of the method:
as §1

For test [6], the target named is T3, ELK4 (Homo sapiens, UniProt P28324-2 1-405).
T3 sequence: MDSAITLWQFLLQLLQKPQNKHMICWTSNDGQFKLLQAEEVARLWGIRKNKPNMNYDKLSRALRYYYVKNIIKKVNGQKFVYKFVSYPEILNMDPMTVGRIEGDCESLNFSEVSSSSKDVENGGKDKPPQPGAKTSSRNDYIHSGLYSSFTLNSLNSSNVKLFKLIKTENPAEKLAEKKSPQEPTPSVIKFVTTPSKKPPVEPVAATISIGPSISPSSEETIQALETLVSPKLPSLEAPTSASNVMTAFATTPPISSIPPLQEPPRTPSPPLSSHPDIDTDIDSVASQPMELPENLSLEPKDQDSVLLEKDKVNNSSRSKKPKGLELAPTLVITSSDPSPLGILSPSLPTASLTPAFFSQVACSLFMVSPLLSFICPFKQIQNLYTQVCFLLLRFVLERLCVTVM
Conditions: protein: recombinant; tags: N-terminal GST; dsDNA, one strand shown. The gist of the method: as §1

Test [7] concerns the target T4, ETV2 (Homo sapiens, UniProt O00321 1-342).
T4 sequence: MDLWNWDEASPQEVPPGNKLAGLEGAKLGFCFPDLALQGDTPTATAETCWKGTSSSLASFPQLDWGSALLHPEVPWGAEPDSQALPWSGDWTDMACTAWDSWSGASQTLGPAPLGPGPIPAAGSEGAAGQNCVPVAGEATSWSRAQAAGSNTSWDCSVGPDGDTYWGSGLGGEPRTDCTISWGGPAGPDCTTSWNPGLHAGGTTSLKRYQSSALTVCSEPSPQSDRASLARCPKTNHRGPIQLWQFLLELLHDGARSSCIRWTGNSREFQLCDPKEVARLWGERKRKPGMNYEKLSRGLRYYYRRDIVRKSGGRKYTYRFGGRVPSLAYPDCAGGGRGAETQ
Conditions: protein: recombinant; tags: N-terminal GST; dsDNA, one strand shown. The gist of the method:
as §1

In test [8] the target is T5, ELF3 (Homo sapiens, UniProt P78545 1-371).
T5 sequence: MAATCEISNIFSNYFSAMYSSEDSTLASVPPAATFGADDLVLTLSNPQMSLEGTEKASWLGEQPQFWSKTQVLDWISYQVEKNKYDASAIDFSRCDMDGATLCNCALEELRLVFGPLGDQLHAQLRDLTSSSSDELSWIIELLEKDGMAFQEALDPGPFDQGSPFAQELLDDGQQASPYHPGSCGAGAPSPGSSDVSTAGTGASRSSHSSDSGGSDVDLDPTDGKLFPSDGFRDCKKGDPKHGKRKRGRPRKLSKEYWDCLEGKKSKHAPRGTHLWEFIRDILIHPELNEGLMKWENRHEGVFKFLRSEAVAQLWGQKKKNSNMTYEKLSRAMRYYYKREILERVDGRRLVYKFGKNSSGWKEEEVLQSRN
Conditions: protein: recombinant; tags: N-terminal GST; dsDNA, one strand shown. The gist of the method: as §1

Test [9] deals with CRX (Homo sapiens, UniProt O43186 1-299). Conditions: protein: recombinant; tags: N-terminal GST; dsDNA, one strand shown. The gist of the method: as §1
Sequence of CRX (O43186 whole entry): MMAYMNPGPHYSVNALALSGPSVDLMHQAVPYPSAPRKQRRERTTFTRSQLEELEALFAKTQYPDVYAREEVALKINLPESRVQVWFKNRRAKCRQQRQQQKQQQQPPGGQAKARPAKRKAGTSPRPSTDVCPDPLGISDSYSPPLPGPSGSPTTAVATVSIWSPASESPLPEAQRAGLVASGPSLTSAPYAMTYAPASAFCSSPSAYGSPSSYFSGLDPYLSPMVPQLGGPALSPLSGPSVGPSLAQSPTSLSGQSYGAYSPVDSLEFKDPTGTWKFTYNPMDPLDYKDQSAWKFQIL
Test [10] deals with ETV1 (Homo sapiens, UniProt P50549 1-477). Conditions: protein: recombinant; tags: N-terminal GST; dsDNA, one strand shown. The gist of the method: as §1
Sequence of ETV1 (P50549 whole entry): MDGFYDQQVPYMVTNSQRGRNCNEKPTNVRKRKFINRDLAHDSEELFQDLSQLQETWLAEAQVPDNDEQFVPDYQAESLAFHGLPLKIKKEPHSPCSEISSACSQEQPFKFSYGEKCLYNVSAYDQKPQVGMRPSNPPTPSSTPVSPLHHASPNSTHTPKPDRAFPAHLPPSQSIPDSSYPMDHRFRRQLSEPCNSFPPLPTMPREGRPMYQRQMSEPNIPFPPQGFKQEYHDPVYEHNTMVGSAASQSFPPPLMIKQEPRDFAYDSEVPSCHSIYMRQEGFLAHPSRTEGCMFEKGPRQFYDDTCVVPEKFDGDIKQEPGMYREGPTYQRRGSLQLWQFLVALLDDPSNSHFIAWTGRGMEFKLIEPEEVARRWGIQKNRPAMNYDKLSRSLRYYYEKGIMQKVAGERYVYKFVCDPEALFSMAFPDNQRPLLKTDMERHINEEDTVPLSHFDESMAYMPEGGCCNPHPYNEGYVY
Test [11] concerns the target T6, ERF (Homo sapiens, UniProt P50548 1-548).
T6 sequence: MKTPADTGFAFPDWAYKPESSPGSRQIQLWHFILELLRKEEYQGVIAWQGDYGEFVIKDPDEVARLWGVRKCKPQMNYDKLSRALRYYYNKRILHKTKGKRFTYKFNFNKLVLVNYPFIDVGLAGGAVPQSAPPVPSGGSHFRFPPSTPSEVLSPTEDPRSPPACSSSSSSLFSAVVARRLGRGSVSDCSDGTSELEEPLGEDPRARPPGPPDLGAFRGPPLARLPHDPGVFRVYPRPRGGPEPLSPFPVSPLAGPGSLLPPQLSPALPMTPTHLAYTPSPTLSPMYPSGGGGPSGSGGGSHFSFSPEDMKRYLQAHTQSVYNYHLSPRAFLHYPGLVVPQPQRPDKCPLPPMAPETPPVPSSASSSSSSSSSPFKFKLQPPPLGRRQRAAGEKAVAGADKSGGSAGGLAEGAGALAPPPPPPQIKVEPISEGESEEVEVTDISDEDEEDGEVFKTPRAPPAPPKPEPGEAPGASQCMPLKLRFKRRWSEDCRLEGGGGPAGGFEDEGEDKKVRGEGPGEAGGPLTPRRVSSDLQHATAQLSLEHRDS
Conditions: protein: recombinant; tags: N-terminal GST; dsDNA, one strand shown. The gist of the method: as §1

In test [12] the target is T7, ETV3L (Homo sapiens, UniProt Q6ZN32 1-361).
T7 sequence: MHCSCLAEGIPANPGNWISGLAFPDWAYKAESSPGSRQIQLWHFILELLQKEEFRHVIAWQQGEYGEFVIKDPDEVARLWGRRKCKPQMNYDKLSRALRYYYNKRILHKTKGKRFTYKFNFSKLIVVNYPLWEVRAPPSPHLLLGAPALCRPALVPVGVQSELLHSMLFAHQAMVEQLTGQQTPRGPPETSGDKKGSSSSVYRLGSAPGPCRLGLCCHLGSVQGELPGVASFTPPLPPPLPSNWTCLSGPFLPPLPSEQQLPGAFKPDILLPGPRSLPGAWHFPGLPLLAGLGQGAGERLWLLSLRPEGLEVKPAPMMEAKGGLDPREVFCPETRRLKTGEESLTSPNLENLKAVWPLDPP
Conditions: protein: recombinant; tags: N-terminal GST; dsDNA, one strand shown. The gist of the method: as §1

Test [13] has as its target T8, ETS2 (Homo sapiens, UniProt P15036 1-469).
T8 sequence: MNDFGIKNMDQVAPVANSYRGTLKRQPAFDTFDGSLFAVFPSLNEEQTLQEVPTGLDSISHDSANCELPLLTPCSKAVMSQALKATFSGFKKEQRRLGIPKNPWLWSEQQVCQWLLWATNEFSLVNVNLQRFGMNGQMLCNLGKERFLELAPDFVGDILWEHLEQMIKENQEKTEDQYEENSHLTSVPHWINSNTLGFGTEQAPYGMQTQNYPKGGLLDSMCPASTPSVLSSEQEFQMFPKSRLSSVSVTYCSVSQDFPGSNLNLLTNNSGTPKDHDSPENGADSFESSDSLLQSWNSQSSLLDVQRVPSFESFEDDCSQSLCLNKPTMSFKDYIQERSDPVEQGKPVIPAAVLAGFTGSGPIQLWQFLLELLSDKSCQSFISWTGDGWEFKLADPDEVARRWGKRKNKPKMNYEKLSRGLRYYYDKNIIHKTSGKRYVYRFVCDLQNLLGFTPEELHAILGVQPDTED
Conditions: protein: recombinant; tags: N-terminal GST; dsDNA, one strand shown. The gist of the method:
as §1

In test [14] the target is T9, SPDEF (Homo sapiens, UniProt O95238 1-335).
T9 sequence: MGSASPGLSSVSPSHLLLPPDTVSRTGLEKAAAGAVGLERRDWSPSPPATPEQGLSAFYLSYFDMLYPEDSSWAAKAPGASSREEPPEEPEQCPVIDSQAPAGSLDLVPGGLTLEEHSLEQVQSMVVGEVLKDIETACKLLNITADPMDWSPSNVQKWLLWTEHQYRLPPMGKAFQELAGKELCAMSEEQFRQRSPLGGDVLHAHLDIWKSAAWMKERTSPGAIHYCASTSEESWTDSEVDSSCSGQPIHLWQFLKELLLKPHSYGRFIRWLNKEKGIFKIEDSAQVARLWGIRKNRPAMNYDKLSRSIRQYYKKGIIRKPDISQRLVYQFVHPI
Conditions: protein: recombinant; tags: N-terminal GST; dsDNA, one strand shown. The gist of the method:
as §1

For test [15], the target named is T10, ETV7 (Homo sapiens, UniProt Q9Y603 1-341).
T10 sequence: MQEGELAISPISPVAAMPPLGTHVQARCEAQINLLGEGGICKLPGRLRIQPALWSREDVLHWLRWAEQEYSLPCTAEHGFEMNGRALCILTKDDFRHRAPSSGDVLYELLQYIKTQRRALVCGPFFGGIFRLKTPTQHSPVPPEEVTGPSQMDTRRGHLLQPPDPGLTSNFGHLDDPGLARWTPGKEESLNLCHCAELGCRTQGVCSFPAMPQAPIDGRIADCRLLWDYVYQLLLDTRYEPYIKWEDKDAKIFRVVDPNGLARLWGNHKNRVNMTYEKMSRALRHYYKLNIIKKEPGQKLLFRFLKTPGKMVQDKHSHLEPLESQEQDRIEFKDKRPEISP
Conditions: protein: recombinant; tags: N-terminal GST; dsDNA, one strand shown. The gist of the method:
as §1

Test [16] addresses T11, ELF5 (Homo sapiens, UniProt Q9UKW6-2 1-255).
T11 sequence: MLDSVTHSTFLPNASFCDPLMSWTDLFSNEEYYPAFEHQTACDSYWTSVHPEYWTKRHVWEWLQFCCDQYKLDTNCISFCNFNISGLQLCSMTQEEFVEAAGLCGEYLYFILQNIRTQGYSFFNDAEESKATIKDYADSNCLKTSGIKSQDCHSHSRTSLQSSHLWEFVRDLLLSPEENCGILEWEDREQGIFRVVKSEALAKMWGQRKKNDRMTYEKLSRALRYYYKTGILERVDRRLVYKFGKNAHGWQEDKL
Conditions: protein: recombinant; tags: N-terminal GST; dsDNA, one strand shown. The gist of the method:
as §1

Test [17] addresses T12, ETV3 (Homo sapiens, UniProt P41162-2 1-143).
T12 sequence: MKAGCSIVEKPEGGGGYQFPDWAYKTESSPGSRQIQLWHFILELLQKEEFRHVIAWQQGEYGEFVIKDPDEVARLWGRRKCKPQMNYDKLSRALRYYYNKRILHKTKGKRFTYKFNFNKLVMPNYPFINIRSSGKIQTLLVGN
Conditions: protein: recombinant; tags: N-terminal GST; dsDNA, one strand shown. The gist of the method: as §1

Test [18] has as its target ETV6 (Homo sapiens, UniProt P41212 1-452). Conditions: protein: recombinant; tags: N-terminal GST; dsDNA, one strand shown. The gist of the method: as §1

Sequence of ELF4 (Q99607 whole entry): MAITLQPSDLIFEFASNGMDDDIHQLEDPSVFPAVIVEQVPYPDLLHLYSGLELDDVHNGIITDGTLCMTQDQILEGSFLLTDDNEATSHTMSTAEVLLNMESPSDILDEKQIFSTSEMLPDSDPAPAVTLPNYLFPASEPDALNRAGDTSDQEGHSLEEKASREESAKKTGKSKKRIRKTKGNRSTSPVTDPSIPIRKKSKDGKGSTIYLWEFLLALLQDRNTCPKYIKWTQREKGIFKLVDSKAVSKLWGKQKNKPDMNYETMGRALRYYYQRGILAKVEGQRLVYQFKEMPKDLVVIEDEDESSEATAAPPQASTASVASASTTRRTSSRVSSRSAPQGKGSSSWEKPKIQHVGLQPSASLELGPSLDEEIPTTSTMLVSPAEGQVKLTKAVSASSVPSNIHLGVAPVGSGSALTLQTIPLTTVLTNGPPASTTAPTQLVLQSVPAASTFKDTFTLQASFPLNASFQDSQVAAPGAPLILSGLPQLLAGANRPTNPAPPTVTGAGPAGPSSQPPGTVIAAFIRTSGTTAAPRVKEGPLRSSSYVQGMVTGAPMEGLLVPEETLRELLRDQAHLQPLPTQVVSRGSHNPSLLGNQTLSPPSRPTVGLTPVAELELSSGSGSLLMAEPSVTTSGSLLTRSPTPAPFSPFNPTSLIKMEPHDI
Sequence of ETV5 (P41161 whole entry): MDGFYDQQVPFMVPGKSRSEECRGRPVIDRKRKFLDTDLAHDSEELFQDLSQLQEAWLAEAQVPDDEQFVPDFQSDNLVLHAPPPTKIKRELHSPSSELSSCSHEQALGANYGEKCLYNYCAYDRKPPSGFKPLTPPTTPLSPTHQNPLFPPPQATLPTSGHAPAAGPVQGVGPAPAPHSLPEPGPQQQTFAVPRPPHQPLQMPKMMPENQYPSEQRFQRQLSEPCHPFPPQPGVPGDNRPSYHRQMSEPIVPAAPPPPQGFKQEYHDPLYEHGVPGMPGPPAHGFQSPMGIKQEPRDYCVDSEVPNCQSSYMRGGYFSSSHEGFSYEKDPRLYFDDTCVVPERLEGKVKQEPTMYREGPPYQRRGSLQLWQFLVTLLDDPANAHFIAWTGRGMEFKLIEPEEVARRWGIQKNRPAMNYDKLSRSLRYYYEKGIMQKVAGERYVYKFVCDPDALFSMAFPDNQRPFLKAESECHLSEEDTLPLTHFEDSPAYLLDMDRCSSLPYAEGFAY
Sequence of ETV6 (P41212 whole entry): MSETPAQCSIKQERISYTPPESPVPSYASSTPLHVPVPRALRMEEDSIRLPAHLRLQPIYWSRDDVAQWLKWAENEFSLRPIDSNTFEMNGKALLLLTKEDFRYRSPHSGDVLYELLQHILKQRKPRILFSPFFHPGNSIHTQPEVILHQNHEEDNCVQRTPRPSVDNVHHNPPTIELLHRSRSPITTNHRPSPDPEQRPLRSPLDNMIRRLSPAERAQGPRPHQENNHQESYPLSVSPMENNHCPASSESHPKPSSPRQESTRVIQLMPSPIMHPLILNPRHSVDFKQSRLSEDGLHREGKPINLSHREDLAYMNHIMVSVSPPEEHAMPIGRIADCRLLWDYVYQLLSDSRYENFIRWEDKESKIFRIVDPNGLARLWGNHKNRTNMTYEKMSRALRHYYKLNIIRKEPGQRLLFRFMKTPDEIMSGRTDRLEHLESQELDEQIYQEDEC

As to GTTTAA, the binding signal in test [1] is 1.11 fold enrichment (6-mer frequency, TF over GST control); in test [2], 1.07 fold enrichment (6-mer frequency, TF over GST control); in test [3] it was 1.28 fold enrichment (6-mer frequency, TF over GST control); in test [4], 1.02 fold enrichment (6-mer frequency, TF over GST control); in test [5], 1.1 fold enrichment (6-mer frequency, TF over GST control); in test [6], 1.14 fold enrichment (6-mer frequency, TF over GST control). Further, the binding signal was 1.23 fold enrichment (6-mer frequency, TF over GST control) in test [7]; 1.05 fold enrichment (6-mer frequency, TF over GST control) in test [8]; 1.79 fold enrichment (6-mer frequency, TF over GST control) in test [9]; 1.14 fold enrichment (6-mer frequency, TF over GST control) in test [10]; 1.21 fold enrichment (6-mer frequency, TF over GST control) in test [11]; 1.24 fold enrichment (6-mer frequency, TF over GST control) in test [12]. Further, the binding signal in test [13] was 1.15 fold enrichment (6-mer frequency, TF over GST control); in [14], 1.05 fold enrichment (6-mer frequency, TF over GST control); in test [15] it was 1.21 fold enrichment (6-mer frequency, TF over GST control); in test [16], 1.17 fold enrichment (6-mer frequency, TF over GST control); in [17], 1.13 fold enrichment (6-mer frequency, TF over GST control); in test [18], 1.13 fold enrichment (6-mer frequency, TF over GST control).
